Compound activity as filed in PubChem.
Only a selection was taken, and hits are over-represented in it overall.
Menin MLL FP TR: qHTS Assay for Inhibitors Targeting the Menin-MLL Interaction in MLL Related Leukemias: Competition With Texas Red Labeled MLL-derived Mutant Peptide | O00255 | Menin + Texas Red MLL mutant peptide, fluorescence polarization | Potency, µM (top dose mostly 61.6 µM), for the others: at the top dose FP activity change, negative = inhibition, hits mostly inhibitors | 270,000 compounds, 0.23% hits; active = well fitted inhibition curve with a large enough effect in the polarisation, with a control signal flat, not every such curve was filed as active; inconclusive = small, poorly fitted or top-dose-only effect, or effect the other way, or a change in a side signal; inactive = no such curve, though single readings can be large or run the other way; the % refers to the polarisation; note: potency is the fitted concentration of half-maximal effect; % of control where 0% means no effect
CXXC DNA block: qHTS Fluorescence Polarization Assay for Inhibitors of MLL CXXC domain - DNA interaction; Histone-lysine N-methyltransferase 2A (Homo sapiens), Q03164; MLL-CXXC / FITC-HOXA9 DNA fluorescence polarization; Potency, µM (highest dose often 115 µM), for the others: top-dose activity change, negative = inhibition, hits mostly inhibitors; 290,000 compounds, 0.037% hits; active = well fitted inhibition curve with a large enough effect in the polarisation, with a control signal flat, not every such curve was filed as active; inconclusive = small, poorly fitted or top-dose-only effect, or effect the other way, or a change in a side signal; inactive = no such curve, though single readings can be large or run the other way; the % refers to the polarisation; note: potency is the fitted concentration of half-maximal effect
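Steps: dispense CXXC domain solution (7 uM) → pin compounds or unlabeled HOX-A9 DNA control → 5 min ambient → add FLSN-HOX-A9 solution (50 nM) → spin → 30 min ambient → fluorescence polarization. Tris pH 7.5/NaCl/DTT/BSA buffer.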
ClpP mod: qHTS Assay for Activators of ClpP; purified B. subtilis ClpP, FRET peptide cleavage, 20 min; Potency, µM (series often up to 57.5 µM), for the others: at the top dose activity change, negative = active; 340,000 compounds, 1.9% hits; active = well fitted falling curve with a large enough effect; inconclusive = small, poorly fitted or top-dose-only effect; inactive = no such curve, though single readings can be large or run the other way; note: potency is the fitted concentration of half-maximal effect; the source files actives as falling curves though it sought activators and does not explain the sign; nearly all actives have a fitted effect of over 65% in size
Target sequence (P80244 whole entry, looked up): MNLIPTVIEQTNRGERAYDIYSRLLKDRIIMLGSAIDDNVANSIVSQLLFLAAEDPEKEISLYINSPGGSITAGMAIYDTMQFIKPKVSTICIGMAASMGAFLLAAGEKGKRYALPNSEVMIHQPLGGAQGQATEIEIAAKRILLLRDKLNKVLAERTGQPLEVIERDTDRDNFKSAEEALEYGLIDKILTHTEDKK
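FRET quenching reversal measured ClpP activation: 10 microg/mL B. subtilis ClpP at pH 8 with the FRET-FV decapeptide, read at 430 nm after 320 nm excitation. The 20-min minus 0-min signal was scaled between DMSO/no-enzyme wells and ADEP (5.8 microM final).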
p53 reactivation: qHTS assay for re-activators of p53 using a Luc reporter; AID 504706, 2011; Potency, µM (top dose mostly 92.2 µM), for inactives: at the highest dose activity change, positive = activation, usual class: activators; 320,000 compounds, 0.063% hits; H1299 p53-A138V BP100-luciferase reporter, luminescence, 24 h; active = well fitted activation curve with a large enough effect; inconclusive = small, poorly fitted or top-dose-only effect; inactive = no such curve, though single readings can be large or run the other way; note: potency is the fitted concentration of half-maximal effect; % of control where 0% means no effect; nearly all actives have a fitted effect of over 45% in size
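H1299 (p53-null), stable ts p53-A138V + BP100-Luc; 1000 cells/well, Opti-MEM/10% FBS; cpd 4 pt, 1:5; 24 h, 37 deg C, 5% CO2; detection reagent 10 min RT; luminescence.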
Menin MLL FP FL: qHTS Assay for Inhibitors Targeting the Menin-MLL Interaction in MLL Related Leukemias: Competition With Fluorescein Labeled MLL-derived Peptide | Fluorescence polarization, fluorescein-MLL peptide displacement from menin | AID 1766, 2009 | FP activity change, % at 61.4 µM | 290,000 tested, under 10 active; active = well fitted curve in the direction sought with a large enough effect in the polarisation, not every such curve was filed as active; inconclusive = small, poorly fitted or top-dose-only effect, or effect the other way, or a change in a side signal; inactive = no such curve, though single readings can be large or run the other way; the % refers to the polarisation; note: % of control where 0% means no effect
* = called active by the depositor; u = inconclusive; x = not tested or not shown; ! = a repeat was not active; [ ] = remark or other dose.

SMILES	Menin MLL FP TR	CXXC DNA block	ClpP mod	p53 reactivation	Menin MLL FP FL
COc1ccc(-c2c3c(=O)n(C)c(=O)n(C)c3cn2-c2ccc(O)cc2)cc1	x	-2%	x	-3%	5
CCc1ccc(-c2nc(SCC(=O)NCCOC)c(-c3ccc(C)cc3)[nH]2)cc1	x	x	28µM*	x	x
O=C(C[n+]1ccccc1Cl)c1cccc([N+](=O)[O-])c1	x	x	-3%	x	x
Cc1cnc(NC(=O)C2CC(=O)N(c3ccc4c(c3)OCCO4)C2)s1 (stereo not given)	x	x	28µM*	-5%	x
Cc1cc(=O)[nH]c(SCc2nc3ncccn3c2Br)n1	15%	3%	28µM*	-9%	7
C=CCNC(=S)NC1CC(C)(C)NC(C)(C)C1	-6%	2%	2%	8%	3
O=C(NC(=S)NCCN1CCOCC1)c1ccccc1Br	-1%	10%	25µM*	10%	-3
CCOC(=O)c1[nH]c2ccc(OCC)cc2c1NC(=O)CN1CCN(c2ccccn2)CC1	13%	-4%	18µM*	-13%	3
COc1cccc(OC)c1C(=O)N1CCN(Cc2ccccc2C(F)(F)F)CC1	u	-12%	32µM*	-10%	4
Cc1ccnc2c(N)cccc12	x	x	0%	x	x
CN(C)CCCNc1oc(-c2ccccc2)nc1C#N	2%	2%	-1%	0%	3
CCCN(CCC)S(=O)(=O)c1ccc(C(=O)OCCN2C(=O)c3cccc4c(N5CCOCC5)ccc(c34)C2=O)cc1	2%	u	22µM*	-8%	u
O=C(Nc1ccc2nc(-c3ccccc3)[nH]c2c1)c1ccco1	-1%	3%	28µM*	5%	3
O=C(Nc1c(Cl)cccc1Cl)c1cccc2c1C(=O)N(C1CCCCC1)C2	x	x	1%	x	x
Nc1nnc(-c2cc3ccccc3oc2=O)s1	-7%	-9%	25µM*	8%	-7
c1coc(CNc2nc[n+]3c4c2ncn4CC3)c1	x	x	4%	x	x
CCOc1ccc2nc3cc(NCc4ccc(OC)cc4)ccc3c(N)c2c1	11µM*	7%	-3%	-3%	u
CCOC(=O)c1c(N)c(C#N)c2n1CCCC2	-14%	4%	32µM*	4%	1
CCN(CC)c1ccc(-c2c(C#N)c(N)nc(OC)c2C#N)cc1	u	u	32µM*	12%	14
Cc1ccc2occ(CC(=O)Nc3c(C(=O)Nc4ccc(Cl)cc4)oc4ccccc34)c2c1	x	x	18µM*	x	x
COc1ccc(-c2nc3ccccc3o2)cc1NC(=O)COc1ccc(C)cc1	x	x	5%	x	x
O=C(O)c1sc2cc(C(F)(F)F)cnc2c1-c1ccccc1	x	-5%	-5%	1%	-1
CC[C@H](C)[C@H](NC(=O)[C@H](CCC(=O)O)NC(=O)[C@H](CO)NC(=O)[C@@H](NC(=O)[C@H](C)N)C(C)C)C(=O)N[C@@H](CCC(N)=O)C(=O)N[C@@H](CC(C)C)C(=O)N[C@@H](CCSC)C(=O)N[C@@H](Cc1cnc[nH]1)C(=O)N[C@@H](CC(N)=O)C(=O)N[C@@H](CC(C)C)C(=O)NCC(=O)N[C@@H](CCCCN)C(=O)N[C@@H](Cc1cnc[nH]1)C(=O)N[C@@H](CC(C)C)C(=O)N[C@@H](C)C(=O)N[C@@H](CO)C(=O)N[C@H](C(=O)N[C@@H](CCC(=O)O)C(=O)N[C@@H](CCCNC(=N)N)C(=O)N[C@@H](CCSC)C(=O)N[C@@H](CCC(N)=O)C(=O)N[C@@H](Cc1c[nH]c2ccccc12)C(=O)N[C@@H](CC(C)C)C(=O)N[C@@H](CCCNC(=N)N)C(=O)N[C@@H](CCCCN)C(=O)N[C@@H](CCCCN)C(=O)N[C@@H](CC(C)C)C(=O)N[C@@H](CCC(N)=O)C(=O)N[C@@H](CC(=O)O)C(=O)N[C@H](C(=O)N[C@@H](Cc1cnc[nH]1)C(=O)N[C@@H](CC(N)=O)C(=O)N[C@@H](Cc1ccccc1)C(=O)O)C(C)C)C(C)C	-2%	x	x	x	1
CC(=O)N1CCc2cc([N+](=O)[O-])ccc21	x	x	-3%	x	x
COC(=O)c1cc(=O)nc2sccn12	-3%	-6%	28µM*	-1%	-1
SMILES	Menin MLL FP TR	CXXC DNA block	ClpP mod	p53 reactivation	Menin MLL FP FL
O=C(Cn1nc(-c2ccccc2Cl)ccc1=O)Nc1ccccc1-c1ccccc1	0%	13%	14µM*	-1%	0
Cc1ccc(S(=O)(=O)N2CCN(c3nc(C)c4c(c3C#N)CC(C)(C)OC4)CC2)cc1	-2%	-7%	28µM*	1%	-1
COc1cc2cc(CN(Cc3nnnn3Cc3ccccc3)CC3CCCO3)c(=O)[nH]c2cc1OC (stereo not given)	-11%	-6%	28µM*	-12%	0
COc1ccc(N2CCN(C(=O)c3ccccc3NS(=O)(=O)c3ccccc3)CC2)cc1	x	0%	28µM*	7%	x
COc1ccc(NC(=O)c2cc(=O)[nH]c3ccccc23)cc1	-14%	-3%	0%	1%	-10
CC1CCN(C(=O)CSc2nnc(NC(=O)Nc3ccccc3)s2)CC1	x	x	-4%	x	x
COc1ccc2[nH]c(=O)c(CN(Cc3cccnc3)Cc3nnnn3CC3CCCO3)cc2c1 (stereo not given)	x	-15%	3%	-2%	0
CCN(CC)CCN1C(=O)c2ccccc2NC1c1cccc(F)c1 (stereo not given)	2%	-5%	u	6%	0
O=c1c2c3nc4ccccc4nc3n(CC3CCCO3)c2ncn1CCc1ccccc1 (stereo not given)	-13%	22%	4.5µM*	-3%	-3
Cc1ccc(S(=O)(=O)N2CCc3nc(-c4ccccc4)c4c(c3C2)CO[C@@H](C)C4)cc1	-10%[11.7 µM]	x	x	x	6[11.7 µM]
COc1ccc(-c2coc3c(O)c(OC)ccc3c2=O)cc1	u	x	x	x	-6
COc1nn(-c2nc(-c3ccccc3)cc(C(F)(F)F)n2)cc1[N+](=O)[O-]	15%	-4%	22µM*	6%	4
CCc1ccc(NC(=O)CSc2nnc(-c3ccccc3)n2C)cc1	x	x	-1%	x	x
COC(=O)c1c(NC(=O)CN2CCC3(O)CCCCC3C2c2ccc(F)cc2)sc(C)c1C (stereo not given)	5%	10%	-20%	-6%	7
CCn1c(/C=N/n2cnnc2)nc2ccccc21	-4%[11.7 µM]	6%	28µM*	u	-1
COc1ccc(-c2cc(C(=O)N3CCCC(C(F)(F)F)C3)c3ccccc3n2)cc1 (stereo not given)	x	x	3%	5%	x
Cc1ccc(-n2nc3c(c2NC(=O)c2ccco2)CS(=O)C3)c(C)c1 (stereo not given)	x	x	25µM*	5%	x
O=C(O)CCc1cccc2ccccc12	x	x	0%	x	x
Cc1ccc(CN(Cc2cc3cccc(C)c3[nH]c2=O)C(=S)NCCCN(C)C)cc1	-7%	1%	22µM*	-2%	-2
Cc1nc2c(C(=O)NCc3cccs3)cnn2c(C)c1Cc1ccccc1	u	-1%	x	1%	0
COc1ccc(S(=O)(=O)N2CCN(c3nc(-c4cccs4)nc4ccccc34)CC2)cc1	x	x	28µM*!	x	x
O=C1C[C@H]2C=CCc3cccc(c32)CN1Cc1ccc(Cl)cc1	x	x	-6%	x	x
Cc1ccc(NC(=O)c2cc(S(=O)(=O)N3CCCCC3)c[nH]2)cc1N(C)C	x	x	5%	x	x
NC(=O)C1CCCN1C(=O)C(Cc1cnc[nH]1)NC(=O)C1CCC(=O)N1 (stereo not given)	-10%	x	x	x	0
O=C(NCCCN1CCCC1=O)c1cc(S(=O)(=O)N2CCN(c3ccccc3)CC2)ccc1Cl	x	x	28µM*	x	x
Nc1ccccc1C(=O)NCc1ccc(Cl)cc1	0%	2%	7.1µM*	10%	-6
